For 30 compounds, Potency results are on record in PubChem BioAssay (Tox21).

Experiment [1] in a line: qHTS assay to identify aromatase inhibitors - cell viability counter screen (AID 743084;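 further: cells stimulated with testosterone during compound exposure; nearly all actives have a fitted effect of over 55% in size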; further: potency means the concentration at half of the fitted maximal effect). (Quantitative high-throughput screening tests each substance at several concentrations.)
Experiment [2] addresses Aryl hydrocarbon receptor (Homo sapiens) (UniProt P35869). The experiment in a line: qHTS assay to identify small molecule that activate the aryl hydrocarbon receptor (AhR) signaling pathway (AID 743085). Further: nearly all actives have a fitted effect of over 15% in size. Further: potency means the concentration at half of the fitted maximal effect.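 On activation: HG2L7.5c1 human HepG2 liver cells with stably integrated DRE-driven firefly reporter; series mostly up to about 70 µM.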 Summed up: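 Steps: seed HepG2-AhR-luc cells; allow 5 h at 37C; pin-transfer test compound or vehicle; incubate 24 h at 37C; add viability dye (30 min, 37C) and read fluorescence; add luciferase substrate (30 min, RT) and read luminescence.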

The nature of experiment [3]: qHTS assay to identify small molecule that activate the aryl hydrocarbon receptor (AhR) signaling pathway - cell viability counter screen (AID 743086). Further: nearly all actives have a fitted effect of over 45% in size. Further: potency means the concentration at half of the fitted maximal effect. The essentials: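 HepG2-AhR-luc (HG2L7.5c1) cells, 4000/well, treated 24 h at 37 C with compound; viability measured as CellTiter-Fluor fluorescence after 30 min in the same wells as the luciferase read.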
In experiment [4] the target is Peroxisome proliferator-activated receptor gamma (Homo sapiens) (UniProt P37231). The experiment in a line: qHTS assay to identify small molecule agonists of the peroxisome proliferator-activated receptor gamma (PPARg) signaling pathway (AID 743094; active means well fitted activation curve with a large enough effect in the signal ratio in the repeat runs, not every such curve was filed as active; the % refers to the signal ratio; further: potency means the concentration at half of the fitted maximal effect). Summed up:
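Quantitative HTS agonist mode: stable HEK293H line with UAS-beta-lactamase reporter under PPARg control, 17 h compound exposure at 37C, fluorescence after 1 h FRET substrate loading at room temperature.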

Experiment [5] is described as follows: qHTS assay to identify small molecule antagonists of the peroxisome proliferator-activated receptor gamma (PPARg) signaling pathway - cell viability counter screen (AID 743194). Further: nearly all actives have a fitted effect of over 55% in size. Further: potency means the concentration at half of the fitted maximal effect. Summed up:
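Cytotoxicity counter screen in PPARg-bla HEK293H cells, same wells as reporter assay. Compounds plus 50 nM rosiglitazone (final) for 17 h at 37 C, then viability read by CellTiter-Glo luminescence.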

A short description of experiment [6]: qHTS assay for small molecule agonists of the antioxidant response element (ARE) signaling pathway (AID 743202; active means well fitted activation curve with a large enough effect in the signal ratio in the repeat runs, not every such curve was filed as active; the % refers to the signal ratio; further: potency means the concentration at half of the fitted maximal effect). Summed up:
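ARE-bla HepG2 cells (beta-lactamase reporter under the antioxidant response element), plated 5 hours, then exposed to compounds 16 hours at 37 C. LiveBLAzer B/G FRET substrate added for 2 hours at room temperature; fluorescence intensity read.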

A short description of experiment [7]: qHTS assay for small molecule agonists of the antioxidant response element (ARE) signaling pathway - cell viability counter screen (AID 743203; calls by dose curve; further: nearly all actives have a fitted effect of over 55% in size; further: potency means the concentration at half of the fitted maximal effect). Summed up: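 Seeded at 2,000 cells/well, ARE-bla HepG2 cells were incubated 5 hrs before compound addition. After 16 hrs of treatment at 37C with 5% CO2, CellTiter-Glo reagent was added and luminescence read 30 min later.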

A short description of experiment [8]: qHTS assay for small molecule activators of the heat shock response signaling pathway - cell viability counter screen (AID 743209). Further: nearly all actives have a fitted effect of over 50% in size. The essentials: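 First, HSE-bla HeLa cells were seeded at 1500 cells/well and kept overnight at 37 C. Next, compounds were pinned in and incubated 5 h. After the FRET substrate step, CellTiter-Glo was added and luminescence read 30 min later.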

Experiment [9] is described as follows: qHTS assay for small molecule activators of the heat shock response signaling pathway (AID 743210; active means well fitted activation curve with a large enough effect in the signal ratio in the repeat runs, with a control signal flat, not every such curve was filed as active; the % refers to the signal ratio; further: series mostly up to about 63 µM). The essentials:
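HSE-bla HeLa cells (beta-lactamase reporter under heat shock response elements), plated overnight, then exposed to compounds 5 h at 37 C; LiveBLAzer B/G FRET substrate added, 2.5 h at room temperature, fluorescence intensity read.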

Experiment [10] has as its target Peroxisome proliferator-activated receptor gamma (Homo sapiens) (UniProt P37231). In words: qHTS assay to identify small molecule antagonists of the peroxisome proliferator-activated receptor gamma (PPARg) signaling pathway (AID 743191; calls by dose curve; further: nearly all actives have a fitted effect of over 30% in size; further: potency means the concentration at half of the fitted maximal effect). Summed up: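 GeneBLAzer PPARg UAS-bla HEK293H cells, 5 h post-plating, exposed to compounds 17 h at 37C. LiveBLAzer B/G FRET substrate added for 1 h at room temperature; beta-lactamase reporter read by fluorescence intensity.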

Each structure is given as a SMILES string. Inconclusive results are not listed. Values without a mark were called inactive. The source made the active and inactive calls. Unless noted, the call rests on the fitted dose curve; in most records, active means well fitted curve in the direction sought with a large enough effect in the repeat runs; inconclusive means weak or mixed curves; inactive means no such curve, though single readings can be large; an effect the other way counts as inactive or inconclusive.

Aryl hydrocarbon receptor (Homo sapiens), sequence (P35869 whole entry, looked up): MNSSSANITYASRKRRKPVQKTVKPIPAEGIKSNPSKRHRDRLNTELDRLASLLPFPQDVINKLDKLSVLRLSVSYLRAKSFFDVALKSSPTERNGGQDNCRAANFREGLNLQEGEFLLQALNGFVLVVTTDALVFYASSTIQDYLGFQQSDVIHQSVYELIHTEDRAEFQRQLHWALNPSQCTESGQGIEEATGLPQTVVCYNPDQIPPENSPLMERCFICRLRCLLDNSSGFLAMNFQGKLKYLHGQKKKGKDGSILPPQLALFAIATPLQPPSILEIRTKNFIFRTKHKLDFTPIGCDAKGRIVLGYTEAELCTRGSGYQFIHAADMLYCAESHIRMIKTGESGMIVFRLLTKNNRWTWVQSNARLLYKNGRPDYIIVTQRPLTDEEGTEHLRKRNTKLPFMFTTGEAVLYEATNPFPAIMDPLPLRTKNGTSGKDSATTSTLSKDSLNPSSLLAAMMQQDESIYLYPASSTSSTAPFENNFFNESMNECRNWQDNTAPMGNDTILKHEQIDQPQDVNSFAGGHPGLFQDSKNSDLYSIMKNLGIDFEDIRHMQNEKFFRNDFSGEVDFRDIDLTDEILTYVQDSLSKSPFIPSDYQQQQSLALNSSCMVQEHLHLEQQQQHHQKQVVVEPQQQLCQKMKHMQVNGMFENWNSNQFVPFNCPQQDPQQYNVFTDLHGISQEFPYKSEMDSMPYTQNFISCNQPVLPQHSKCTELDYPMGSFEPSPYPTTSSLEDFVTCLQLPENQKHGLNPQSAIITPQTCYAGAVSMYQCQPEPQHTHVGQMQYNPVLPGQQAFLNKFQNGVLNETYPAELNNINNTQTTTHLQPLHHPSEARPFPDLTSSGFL
Peroxisome proliferator-activated receptor gamma (Homo sapiens), sequence (P37231 whole entry, looked up): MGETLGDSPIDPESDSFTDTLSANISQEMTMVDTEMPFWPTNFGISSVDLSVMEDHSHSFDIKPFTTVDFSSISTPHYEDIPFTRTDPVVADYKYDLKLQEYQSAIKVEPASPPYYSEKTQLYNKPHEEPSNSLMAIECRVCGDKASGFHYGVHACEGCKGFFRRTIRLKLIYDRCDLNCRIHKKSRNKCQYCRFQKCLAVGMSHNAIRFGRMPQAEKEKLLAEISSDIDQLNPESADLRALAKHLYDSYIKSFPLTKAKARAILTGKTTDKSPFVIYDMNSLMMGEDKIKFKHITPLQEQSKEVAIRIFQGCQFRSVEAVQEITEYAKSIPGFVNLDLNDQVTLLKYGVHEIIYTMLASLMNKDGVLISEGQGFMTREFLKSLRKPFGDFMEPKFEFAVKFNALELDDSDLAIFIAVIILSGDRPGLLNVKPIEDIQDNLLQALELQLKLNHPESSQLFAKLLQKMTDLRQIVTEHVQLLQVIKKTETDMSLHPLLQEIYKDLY

As to `N#C[C@@H]1C[C@@H]2C[C@@H]2N1C(=O)[C@@H](N)C12CC3CC(CC(O)(C3)C1)C2`, the Potency result in experiment [1], in experiment [2], in [3], in [4], in [5] and in experiment [6] was “inactive” throughout. The Potency result in experiment [7], in experiment [8] and in experiment [9] was “inactive” throughout.
As to `CC(CCO)CCc1ccccc1` (configuration not stated), the Potency result in experiment [1], in experiment [2], in [3], in experiment [4], in experiment [10] and in experiment [7] was “inactive” each time. Besides, in experiment [9], the Potency result was “inactive”.
On to `CC[C@@H]([C@H](C)O)n1ncn(-c2ccc(N3CCN(c4ccc(OC[C@@H]5CO[C@@](Cn6cncn6)(c6ccc(F)cc6F)C5)cc4)CC3)cc2)c1=O`, for which the Potency entry in experiment [1], in experiment [2], in [3], in experiment [4], in [7] and in experiment [8] was “inactive” in each case. Besides, in experiment [9], the Potency result is “inactive”. The Potency was 29.8 µM (active) in experiment [5] and 10.6 µM (active) in [6].
Consider `O=C(Nc1ccccc1)Nc1ccccc1`, for which the Potency entry in experiment [1], in experiment [3], in experiment [4], in [5], in [6] and in [7] was “inactive” throughout. Besides, the Potency result in experiment [8] and in experiment [9] was “inactive” throughout. Besides, the Potency in experiment [2] is 30.8 µM (active).
As for `CC(COc1ccc(C(C)(C)C)cc1)OS(=O)OCCCl` (configuration not stated), the Potency result in [1], in experiment [2], in [3], in experiment [4], in experiment [10] and in experiment [6] was “inactive” in each case. Further, the Potency result in [7], in experiment [8] and in [9] was “inactive” throughout.
In the case of `CC(=O)OCC(=O)[C@H]1CC[C@H]2[C@@H]3CCC4=CC(=O)CC[C@]4(C)[C@H]3CC[C@]12C`, the Potency entry in experiment [1], in experiment [2], in experiment [3], in experiment [4], in experiment [7] and in experiment [8] was “inactive” in each case. In addition, the Potency entry in experiment [9] is “inactive”.
As to `CC(C)(O)c1ccccc1CC[C@@H](SCC1(CC(=O)O)CC1)c1cccc(/C=C/c2ccc3ccc(Cl)cc3n2)c1`, the Potency result in [1], in experiment [3], in experiment [4], in experiment [7], in experiment [8] and in experiment [9] was “inactive” each time. In [2], the Potency is 23.7 µM (active).
`CC1(C)O[C@@H]2C[C@H]3[C@@H]4CCC5=CC(=O)C=C[C@]5(C)[C@H]4[C@@H](O)C[C@]3(C)[C@]2(C(=O)CO)O1`: the Potency entry in [1], in experiment [2], in [3], in experiment [5], in [6] and in experiment [7] was “inactive” each time. Besides, the Potency result in experiment [8] and in experiment [9] was “inactive” each time.
Consider `CO/N=C1\CN(c2nc3c(cc2F)c(=O)c(C(=O)O)cn3C2CC2)CC1CN` (configuration not stated), for which the Potency entry in [1], in [2], in experiment [3], in experiment [4], in experiment [5] and in experiment [7] was “inactive” each time. In addition, the Potency entry in experiment [8] and in experiment [9] was “inactive” throughout.
On to `Cc1cc2nc3ccc(=[N+](C)C)cc-3sc2cc1N`, for which the Potency in experiment [1] is 26.6 µM (active); in experiment [2], 4.22 µM (active); in experiment [3] it was 9.44 µM (active); in [6], 2.11 µM (active); in experiment [7] it was 11.9 µM (active). For the same compound, the Potency result in [4] and in [8] was “inactive” throughout.
Regarding `CC(C)(C)C(=O)C(Oc1ccc(Cl)cc1)n1ccnc1` (configuration not stated), the Potency result in [1], in experiment [3], in experiment [5], in experiment [6], in [7] and in experiment [8] was “inactive” throughout. Also, in experiment [2], the Potency was 23.7 µM (active).
`CCCCCCCCCCCC(=O)[O][Sn]([CH2]CCC)([CH2]CCC)[O]C(=O)CCCCCCCCCCC`: the Potency entry in experiment [1], in experiment [2], in [3] and in [4] was “inactive” each time. In addition, the Potency in [6] was 2.11 µM (active).
In the case of `O=C(c1ccc(O)cc1)c1ccc(Cl)cc1`, the Potency result in [1], in experiment [2], in [3], in [4], in experiment [7] and in experiment [8] was “inactive” each time. Further, the Potency result in [9] is “inactive”.
In the case of `CCCCC(=O)O[C@]1(C(=O)CO)CC[C@H]2[C@@H]3CCC4=CC(=O)CC[C@]4(C)[C@H]3[C@@H](O)C[C@@]21C`, the Potency entry in experiment [1], in experiment [2], in experiment [3], in [5], in experiment [6] and in experiment [7] was “inactive” in each case. In addition, the Potency entry in experiment [8] and in experiment [9] was “inactive” throughout.
`CC#N`: the Potency result in experiment [1], in experiment [2], in [3], in experiment [5], in experiment [6] and in experiment [7] was “inactive” each time. The Potency result in experiment [8] and in experiment [9] was “inactive” each time.
As to `CCc1nn(CCCN2CCN(c3cccc(Cl)c3)CC2)c(=O)n1CCOc1ccccc1`, the Potency in [1] is 29.8 µM (active); in [3], 23.7 µM (active). Further, the Potency result in experiment [2], in [4] and in experiment [9] was “inactive” throughout.
Turning to `CC(C)(CCl)c1ccccc1`, the Potency result in experiment [1], in [2], in experiment [3], in [5], in experiment [6] and in [7] was “inactive” throughout.
On to `Cc1ccc(/C=N/n2c(-c3ccccc3)csc2=S)cc1`, for which the Potency entry in experiment [1], in [3], in experiment [5] and in experiment [7] was “inactive” throughout. The Potency in [2] was 10.6 µM (active); in experiment [10], 13.3 µM (active).
In the case of `CCC(C(=O)OCCOCCN(CC)CC)c1ccccc1` (configuration not stated), the Potency entry in experiment [1], in experiment [2], in experiment [3], in experiment [4], in experiment [6] and in experiment [7] was “inactive” each time. The Potency entry in experiment [9] was “inactive”.
Regarding `O=C(CS)OCCOC(=O)CS`, the Potency entry in experiment [1], in experiment [2], in experiment [3], in [4], in experiment [5] and in experiment [6] was “inactive” in each case. In addition, the Potency result in experiment [7], in experiment [8] and in experiment [9] was “inactive” each time.
Consider `CC1CC(=O)NN=C1c1ccc(NCC(C)(C)NCC(O)COc2cc(Cl)ccc2C#N)cc1` (configuration not stated), for which the Potency entry in experiment [1], in experiment [3], in experiment [5], in experiment [6], in [7] and in experiment [8] was “inactive” each time. Besides, the Potency entry in experiment [9] is “inactive”. Also, the Potency in experiment [2] is 6.68 µM (active).
On to `CCC(=O)Oc1ccc(/C(CC)=C(\CC)c2ccc(OC(=O)CC)cc2)cc1`, for which the Potency entry in experiment [1], in experiment [2], in experiment [3], in [4] and in [7] was “inactive” each time.
With `CCCc1c(OCCCOc2ccc(OCC(=O)O)cc2)ccc(C(C)=O)c1O`, the Potency entry in experiment [1], in experiment [2], in experiment [3], in experiment [6], in experiment [7] and in experiment [8] was “inactive” throughout. For the same compound, in [9], the Potency entry is “inactive”. Moreover, the Potency in experiment [4] was 275 nM (active).
Regarding `CCn1nc(C)c2c1C(=O)NCC(c1ccc(O)cc1)=N2`, the Potency result in experiment [1], in experiment [3], in [4], in experiment [7] and in experiment [9] was “inactive” each time. For the same compound, the Potency in [2] is 24.3 µM (active).
Take `CCCCCCCC/C=C\CCCCCCCC(=O)OC(CO)CO`: the Potency result in experiment [1], in experiment [2], in experiment [3], in experiment [4], in experiment [5] and in [7] was “inactive” each time.
Regarding `C[N+]1(C)CCC(=C(c2ccccc2)c2ccccc2)CC1`, the Potency result in [1], in experiment [2], in experiment [3], in experiment [5] and in experiment [7] was “inactive” each time.
For `C[N+](C)(C)CCOC(N)=O`, the Potency entry in experiment [1], in [2], in [3], in [5], in experiment [6] and in experiment [7] was “inactive” throughout. For the same compound, the Potency entry in experiment [8] and in experiment [9] was “inactive” each time.
Regarding `CSc1ccc(Oc2ccc(S(N)(=O)=O)cc2CN(C)C)cc1C`, the Potency result in experiment [1], in [2], in experiment [3], in experiment [4], in experiment [5] and in [7] was “inactive” throughout. In addition, the Potency entry in experiment [8] and in experiment [9] was “inactive” each time.
Take `Brc1cc(-c2ccc(Br)c(Br)c2Br)cc(Br)c1Br`: the Potency result in [1], in experiment [3], in experiment [5], in experiment [7], in experiment [8] and in experiment [9] was “inactive” in each case. Further, in experiment [2], the Potency is 8.5 µM (active).
On to `C[C@]12CCC(=O)C=C1C=C[C@@H]1[C@@H]2CC[C@@]2(C)[C@H]1CC[C@@]21CCC(=O)O1`, for which the Potency entry in experiment [1], in experiment [2], in experiment [3], in experiment [5], in [7] and in experiment [8] was “inactive” each time. The Potency entry in [9] was “inactive”. Also, the Potency in [6] was 11.9 µM (active).
